Beta apoptosis: beta cell apoptosis inhibition; INS-1E cytokine-induced death, ATP luminescence, 48 h; percent of positive-control rescue, neutral wells zero; protection from apoptosis, % (test concentration not listed); 0.8% of 300,000 active; AID 435005;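 active = Every replicate reaches about 75%, or at least half do and their mean reaches it too, limit read from the data; inconclusive = At least half of replicates reach the limit but their mean does not; inactive = Under half of replicates reach the limit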;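 also: 0% = cytokine-treated negative control wells and 100% = positive control rescue; higher means more ATP so stronger rescue from cytokine killing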
A1 inh: inhibitors of the anti-apoptotic protein A1, read as caspase activation | caspase activation, % (no concentration beside the values) | MEF A1-2A-BIM cells, Caspase-Glo 3/7 luminescence, 3 h; percent of clofoctol response, vehicle zero | 0.066% of 330,000 active | AID 2462;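 active = over half of replicate activation scores above 10%, or exactly half above 10 with the replicate mean above 10; inconclusive = replicate mean below 10 yet half the replicates above 10; inactive = over half of replicates below 10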
Mdm2-MdmX inh: human Mdm2/MdmX binding inhibition. inhibition, % at 8 µM. AID 485346. 3% of 330,000 active. O15151+Q00987. SaOS-2 split-luciferase Mdm2/MdmX complementation, luminescence;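 active = inhibition of at least 50% at 8 µM in the primary screen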
aSyn UTR inh: MLPCN primary screen, SNCA 5' untranslated region | alpha-synuclein 5'UTR reporter, inhibitor activity | inhibition, % (tested at 7.5 µM) | 0.82% of 300,000 active; in the data active = inhibition above about 60%; inconclusive = no clear call, values can overlap the other calls;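 also: H4 neuroglioblastoma cells stably carrying SNCA 5'UTR luciferase fusion; 0% = DMSO wells and 100% = positive control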
CSC inhib: cancer stem cell inhibition. inhibition, % at 7.5 µM. 1.1% of 300,000 active. cancer stem cell-like cells viability, luminescence; in the data active = inhibition above about 75%; inconclusive = no clear call, values can overlap the other calls; tested in HMLE shEcad cells
* = called active by the depositor; ? = inconclusive; / = no result shown. Hits are enriched below; roughly 4.1% of the tested compounds scored in any of these assays.

SMILES | Beta apoptosis | A1 inh | Mdm2-MdmX inh | aSyn UTR inh | CSC inhib
CCSc1nc(-c2ccccc2)c2cc(Cl)ccc2n1 | / | 0 | 21 | 24 | -18
O=C(Nc1ccc(OC(F)F)c(Cl)c1)C(c1ccccc1)c1ccccc1 | 95* | 0 | 19 | 26 | 40
CC(C)(C)c1cc(NCc2ccccn2)n2ncc(-c3ccc(Cl)cc3)c2n1 | 7 | -1 | 45 | 17 | 56
C=CCn1c(SCc2cc(C(C)=O)ccc2OCC)nc2ccccc2c1=O | 6 | 0 | 36 | 104* | 64
Cc1ccc(-c2nc(Nc3ccc(O)cc3)c3ccccc3n2)cc1 | -5 | -1 | 39 | -29 | 73
Cc1ccc(C=C2C(Cl)=C(Cl)C(Cl)=C2Cl)cc1 | 4 | 4 | 20 | -29 | 100*
CCCCCCC(=O)N1C/C=C\C(c2ccc(OC)cc2)N(Cc2ccc(F)cc2)C(=O)C1 (stereo not drawn) | -4 | 0 | 2 | -17 | 2
O=C1C(Cl)=C(NCc2cccnc2)C(=O)c2ccccc21 | 84* | 0 | 14 | -141 | 24
CCOC(=O)c1sc(NC(=O)Nc2ccccc2F)nc1C | 6 | -8 | 31 | 70* | 2
Cc1ccc(S(=O)(=O)N2CCCC2CNC(=O)C(=O)NCCN2CCOCC2)cc1 (stereo not drawn) | 1 | 1 | 8 | 5 | 11
O=C(NC1CCCc2ccccc21)c1n[nH]c(=O)c2ccccc12 (stereo not drawn) | -2 | 0 | 16 | 88* | 28
Nc1ccc(Br)cc1-c1nc2ccccc2[nH]c1=O | 102* | 0 | 4 | -102 | /
CCCN1CCc2c(sc(NC(=O)c3ccc(S(=O)(=O)N(C)c4ccccc4)cc3)c2C(=O)NC)C1 | 8 | 0 | 28 | -26 | 78*
Cc1n[nH]c(C)c1CCNC(=O)C1CCC(=O)N(CCc2cccc(F)c2)C1 (stereo not drawn) | -1 | 1 | 6 | 0 | 18
COc1ccc(-c2noc(CCC(=O)N3CCN(c4ccccc4)CC3)n2)cc1 | / | / | 22 | / | /
CC1CCCC(NC(=O)c2cccc(S(=O)(=O)N3CCCCC3)c2)C1C (stereo not drawn) | 4 | 2 | 6 | 20 | -16
COc1ccc2c(c1)C(=O)[C@@H](O)[C@H](c1ccc(OC)c(Br)c1)O2 | 77* | 0 | 26 | -41 | -27
COc1ccc(S(=O)(=O)N(C(=O)c2ccco2)c2cc3sc(=O)oc3c3ccccc23)cc1 | 98* | 1 | 47 | 18 | 62
CC(C)C[C@H](NC(=O)c1[nH]cnc1C(=O)N[C@@H](Cc1ccccc1)C(=O)OCc1ccccc1)C(=O)OCc1ccccc1 | 2 | 0 | 25 | 35 | -1
O=C(N/N=C/c1cc(Cl)ccc1O)C(=O)Nc1ccccc1OC(F)(F)C(F)F | 89* | 0 | / | / | 96*
COc1ccccc1NS(=O)(=O)c1ccc2ccccc2c1 | -4 | 0 | 2 | -5 | 1
CCCC#CCN1CCN(C23CC4CC(CC(C4)C2)C3)CC1 | / | 0 | -21 | -6 | 29
Cc1cccc(N(CC(=O)NCCc2ccccc2)C(=O)c2csnn2)c1 | -3 | 0 | 10 | 5 | -1
FC(F)Sc1ccc(N=C2NN=C(c3ccc4c(c3)OCCO4)CS2)cc1 | 101* | 0 | -2 | -127 | 20
CC(=O)Oc1ccc(C#C/C=C2\c3ccccc3C(=O)N2c2ccccc2)cc1 | 5 | 0 | 19 | / | 134*
SMILES | Beta apoptosis | A1 inh | Mdm2-MdmX inh | aSyn UTR inh | CSC inhib
C/C(=N/NC(=O)c1ccccn1)c1ccncc1 | 0 | -3 | -22 | -116 | 14
c1coc(CNc2nc3ccccc3s2)c1 | -7 | -2 | -36 | -137 | 2
Cn1cccc1/C=N/NC(=O)Cc1cccs1 | 105* | 0 | 10 | -39 | 3
Cc1c(N(C)S(=O)(=O)c2ccc(Cl)c(C(=O)N3CCC(C(N)=O)CC3)c2)c(=O)n(-c2ccccc2)n1C | -7 | 1 | -3 | 0 | -4
COCCNC(=O)C(c1ccc(F)cc1)N(Cc1cccs1)C(=O)CCC(=O)Nc1ccccn1 (stereo not drawn) | -1 | 0 | -5 | -10 | -7
O=C(Cc1ccccc1)N/N=C/c1ccc([N+](=O)[O-])s1 | 88* | -1 | 15 | 16 | 9
Cn1cc(CNCc2ccc(OC(F)(F)F)cc2)c(-c2ccc3c(c2)OCCO3)n1 | 142* | -1 | 29 | 5 | 30
Cc1ccc2ccc3ccc(C)nc3c2n1 | 78* | -1 | 30 | 72* | 8
O=C(Nc1ccc(-c2nc3cccnc3s2)cc1)C1CCCO1 (stereo not drawn) | -16 | -8 | 11 | 87* | 8
Cc1ccccc1OCC(=O)Nc1ccc(C(=O)Nc2ccccc2C(=O)O)cc1 | 0 | -1 | 1 | -3 | 16
CCN(CC)c1ccc(/C=N/Nc2ccc(C)cc2)c(O)c1 | -2 | -1 | / | / | 40
CCN(CC(=O)Nc1c(F)cccc1F)C(=O)/C=C/c1ccc(S(=O)(=O)N2CCCCCC2)cc1 | 13 | 1 | 17 | 78* | 5
Cc1cc(N)ccc1NC(=O)CN1CCCC1 | -8 | 3 | -23 | 7 | -14
CCN1CCN(C2=C(NS(=O)(=O)c3ccc(NC(C)=O)cc3)C(=O)c3ccccc3C2=O)CC1 | 54 | 1 | 47 | -3 | 12
Cc1c(NS(=O)(=O)c2cc(C(=O)N(C)Cc3ccccc3)ccc2Cl)c(=O)n(-c2ccccc2)n1C | 0 | 1 | 24 | / | -16
Cc1cc(C)c(S(=O)(=O)N2CCOC2CNC(=O)C(=O)NCCCN2CCOCC2)c(C)c1 (stereo not drawn) | 1 | 2 | 11 | 9 | -19
COc1ccc(C(=O)N2CCCC(O)C2)cc1OC1CCN(C(C)C)CC1 (stereo not drawn) | -7 | -1 | -10 | -10 | -13
NC(=O)CSc1n[nH]c(=O)n1CCc1ccccc1 | 1 | -1 | -9 | 5 | 3
COc1ccc(C(=O)/C=C/C(=O)N(CC(=O)NC2CCCCC2)Cc2cccs2)c(O)c1 | 39 | 26* | 30 | 71* | 76*
